Reference: the supplement of paper PMC12669032
Values without a mark were called inactive.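 How the source made its calls: active = AUC reduced over 20% with Padj below 0.05 in at least 2 of 3 replicates; inactive = otherwise.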

Key:
Roseburia intestinalis = assay: growth AUC relative to DMSO control (median of replicates) (fraction); higher = more growth (less inhibition), active = hit call of the paper; details: 20 µM; 24 h
Summary of the method: (§1)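 Gut bacterial monocultures were grown anaerobically at 37 °C in mGAM from a starting OD600 of 0.05 with 20 µM compound (1% DMSO), in round-bottom 96-well plates under pierced gas-permeable seals, and OD600 was read hourly for 24 h. With the minimum OD set to 0, area under the growth curve was normalised to the plate median of solvent-only wells, or to row and column medians on the industrial chemical plate. Each value is the median of three biological replicates grown on separate days.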

Streptococcus salivarius = assay: as above; details: 20 µM; 24 h
Summary of the method: as §1

Row | Structure (SMILES) | growth AUC (Roseburia intestinalis) | growth AUC (Streptococcus salivarius)
1 | O=C(Nc1ccc(Cl)cc1C(O)c1ccccc1)c1ccncc1 (stereo unspecified) | 0.994 | 1
2 | FC(F)(F)/N=C1\SC(=Nc2ccccc2)N(c2ccccc2)\C1=N\C(F)(F)F | 0.922 | 0.946
3 | CNC(=O)/C(=N/OC)c1ccccc1COc1cc(C)ccc1C | 1.02 | 1.06
4 | Cc1cc(C2CC2)nc(Nc2ccc(O)cc2)n1 | 1.01 | 1.01
5 | COc1cc(OC)nc(NC(=O)NS(=O)(=O)N(C)S(C)(=O)=O)n1 | 0.99 | 1.02
6 | COc1ccc(Cl)c(Cl)c1Cl | 0.999 | 1.06
7 | CS(=O)(=O)c1ccc(C(=O)C2C(=O)C(O)CC(O)C2=O)c(Cl)c1COCC(F)(F)F (stereo unspecified) | 1.03 | 1.03
8 | O=S(=O)(Oc1ccc(Cl)cc1)c1ccccc1 | 0.988 | 0.955
9 | O=C(Nc1ccc(O)cc1-c1ccc(Cl)cc1)c1cccnc1Cl | 1.02 | 1.03
10 | CCOC(=O)C1=NN(c2ccc(Cl)cc2Cl)C(C)(C(=O)OCC)C1 (stereo unspecified) | 0.952 | 0.994
11 | COC(=O)c1ccccc1S(=O)(=O)NC(=O)n1nc(OCC(C)O)n(C)c1=O (stereo unspecified) | 1.01 | 1
12 | FC(F)(F)c1cccc(C(c2ccccc2)(c2ccccc2)n2cncn2)c1 | 0.911 | 0.94
13 | COC(=O)c1ccc(I)cc1S(=O)(=O)[N-]C(=O)Nc1nc(C)nc(OC)n1.[Na+] | 0.934 | 0.948
14 | O=[N+]([O-])c1ccc2c(c1)Cc1ccccc1-2 | 1.01 | 0.988
15 | CN(C)C(=O)Nc1ccc(Oc2ccc(Cl)cc2)cc1 | 0.874 | 0.94
16 | CN(C)C(=O)c1cccnc1S(N)(=O)=O | 1.03 | 0.978
17 | CS(=O)(=O)c1ccc(C(=O)O)c(N)c1 | 1.07 | 1.03

Row | Structure (SMILES) | growth AUC (Roseburia intestinalis) | growth AUC (Streptococcus salivarius)
18 | CCc1nc2ncnn2c(N)c1CCCC(=O)O.Cl | 0.991 | 1.01
19 | Nc1cccc(O)c1 | 0.989 | 1.02
20 | O=S(=O)(Cc1ccc(Cl)cc1)c1ccc(Cl)cc1 | 1.05 | 1.06
21 | CNC(=O)Sc1ccc(OS(C)(=O)=O)cc1 | 0.992 | 0.937
22 | CNC(=O)/C(=N/OC)c1ccccc1CO/N=C(C)/C(=N/OC)C(/C)=N/OC | 1.01 | 1.01
23 | CCCCC(CC)CN1C(=O)C2C(C1=O)[C@H]1C=C[C@@H]2C1 (mixture of isomers) | 1.07 | 1
24 | O.O=C(Nc1ccc(Cl)c(Cl)c1)Nc1cc(Cl)ccc1Oc1ccc(Cl)cc1S(=O)(=O)[O-].[Na+] | 0.792 (active) | 0.478 (active)
25 | COc1nc(C)nc(NC(=O)NS(=O)(=O)c2ccccc2OCCCl)n1 | 1 | 0.992
26 | Cc1nn(C)c(OCC(=O)c2ccccc2)c1C(=O)c1ccc(Cl)cc1Cl | 0.981 | 1.01
27 | Cc1cccc(C)c1N(C(=O)CCl)C1CCOC1=O (stereo unspecified) | 1.08 | 0.86
28 | COC1CCC2(CC1)NC(=O)C(c1cc(C)ccc1C)=C2O (stereo unspecified) | 0.986 | 1.03
29 | CCOC(=O)C(C)Oc1ccc(Oc2cnc3cc(Cl)ccc3n2)cc1 (stereo unspecified) | 1.02 | 1.05
30 | CCOC(=O)c1cnn(C)c1S(=O)(=O)NC(=O)Nc1nc(OC)cc(OC)n1 | 1.08 | 1.01
31 | COC(=O)CCCOc1ccc(Cl)cc1Cl | 0.887 | 0.931
32 | Nc1ccc(S(=O)(=O)Nc2nccs2)cc1 | 0.993 | 1.02
33 | CC(C)C1C2CCC1c1c(NC(=O)c3cn(C)nc3C(F)F)cccc12 (stereo unspecified) | 0.861 | 0.927
